Laboratory results: article PMC9838217, “Structure of SALL4 zinc finger domain reveals link between AT-rich DNA binding and Okihiro syndrome”
Where a chain is given by its changes, count along the chain named.

What was measured:
Test in all cases: HT-SELEX; high values mean tight binding
Settings in all cases: protein: recombinant; vector His6-GST; dsDNA, one strand shown
[1] = molecular target: T1, SALL4 ZFC4 WT (HT-SELEX) (Mus musculus, UniProt Q8BX22 870-940)
T1 sequence: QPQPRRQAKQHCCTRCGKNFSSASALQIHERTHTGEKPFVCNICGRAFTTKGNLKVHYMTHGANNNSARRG
Procedure, shortened: (§1)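 For each canonical k-mer, binding signal is the read fraction as fold change versus the initial random library. Data came from up to 6 triplicate cycles in which purified recombinant mouse SALL4 zinc finger cluster 4 (residues 870–940, 1 µg) was incubated 10 min at room temperature with library DNA (1.5 µg first cycle, 200 ng later) in 100 µl of 10 mM Tris–HCl pH 7.5, 50 mM NaCl, poly(dI-dC), DTT, followed by Ni2+ bead capture, PCR amplification, MiSeq sequencing and a 6-mer scan.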

[2] = molecular target: T2, SALL4 ZFC4 R900W (HT-SELEX) (Mus musculus, UniProt Q8BX22 870-940, R900W)
T2 sequence: T1 sequence with R31W
Procedure, shortened: as §1

[3] = molecular target: T3, SALL4 ZFC4 G921D (HT-SELEX) (Mus musculus, UniProt Q8BX22 870-940, G921D)
T3 sequence: T1 sequence with G52D
Procedure, shortened: as §1

Sequence | binding signal [1] [fold-change vs cycle 0] | binding signal [2] [fold-change vs cycle 0] | binding signal [3] [fold-change vs cycle 0]
CGTGAC | 0.379 ± 0.0323 | 0.463 ± 0.0197 | 0.556 ± 0.043
ACACCT | 0.834 ± 0.0401 | 0.949 ± 0.0347 | 0.979 ± 0.022
ACCTGG | 0.46 ± 0.021 | 0.537 ± 0.0102 | 0.635 ± 0.0393
AGTTAA | 1.95 ± 0.0954 | 2.13 ± 0.114 | 1.84 ± 0.201
GTTAAC | 1.39 ± 0.126 | 1.53 ± 0.0957 | 1.38 ± 0.101
CCGGTA | 0.345 ± 0.0119 | 0.396 ± 0.0133 | 0.501 ± 0.0627
AGGGTG | 0.486 ± 0.0118 | 0.567 ± 0.0247 | 0.648 ± 0.0341
CTAGCA | 0.695 ± 0.0294 | 0.782 ± 0.0282 | 0.86 ± 0.0269
GATCTA | 1.25 ± 0.0377 | 1.36 ± 0.0544 | 1.41 ± 0.0811
ACATAA | 2.21 ± 0.177 | 1.96 ± 0.0742 | 1.75 ± 0.158
CCGTGA | 0.39 ± 0.0265 | 0.468 ± 0.0123 | 0.578 ± 0.0442
ACTTGC | 0.656 ± 0.0276 | 0.723 ± 0.0488 | 0.815 ± 0.0179
AGACAA | 1.15 ± 0.0323 | 1.28 ± 0.0792 | 1.26 ± 0.0604
CTCACC | 0.488 ± 0.0202 | 0.56 ± 0.0155 | 0.677 ± 0.0522
TACAAA | 1.84 ± 0.0971 | 1.82 ± 0.0757 | 1.67 ± 0.0747
GTGGAA | 0.745 ± 0.0414 | 0.83 ± 0.0233 | 0.871 ± 0.012
ATTAAT | 6.27 ± 0.662 | 2.77 ± 0.256 | 2.34 ± 0.327
CCAGGA | 0.465 ± 0.017 | 0.546 ± 0.0174 | 0.63 ± 0.0152
ACCTGA | 0.842 ± 0.0331 | 1 ± 0.047 | 1.02 ± 0.0552
GAAACA | 1.23 ± 0.0252 | 1.33 ± 0.0252 | 1.29 ± 0.046
CATTTC | 1.25 ± 0.0444 | 1.26 ± 0.0656 | 1.23 ± 0.0622
ATCAAC | 1.34 ± 0.0602 | 1.45 ± 0.0864 | 1.42 ± 0.0753
CGAAAA | 0.827 ± 0.0572 | 0.851 ± 0.0107 | 0.912 ± 0.0336
GAACCC | 0.462 ± 0.0176 | 0.565 ± 0.0113 | 0.668 ± 0.0409
AAACTT | 1.81 ± 0.119 | 1.89 ± 0.128 | 1.68 ± 0.174
ACAGGG | 0.493 ± 0.038 | 0.569 ± 0.0399 | 0.639 ± 0.0358
ATGCTC | 0.663 ± 0.0343 | 0.754 ± 0.0376 | 0.845 ± 0.0337
AACTCC | 0.917 ± 0.0119 | 1.02 ± 0.0156 | 1.06 ± 0.0177
AGTGTG | 0.745 ± 0.0331 | 0.85 ± 0.0147 | 0.909 ± 0.0296
GATCCA | 0.791 ± 0.0326 | 0.883 ± 0.0218 | 0.996 ± 0.0315
